# The supplement of paper PMC7411054
# Counter-ions that a name gives are not always drawn.
# Experiments:
# Conditions in all cases: treatment time: 24 h
# A549-ACTB-RAB5A [1] = experiment: phenotypically active (imaging signature differs from DMSO and reproducible) at any of 0.3-9 uM (binary (1 = active, 0 = inactive)); higher = active
# In short: (§1)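 Fifteen gene-edited A549, HepG2 and WPMY1 reporter lines (BFP segmentation plus GFP and RFP/FusionRed markers) were treated at 0.3, 1, 3 or 9 µM for 24 h, four wells each, then imaged live. Live-cell features per well were normalised to DMSO control wells. Deviation required ≥3 of 4 wells beyond the 95th percentile of DMSO Euclidean distances, and reproducibility required median replicate Pearson correlation above the 95th percentile of non-replicates. Phenotypic activity needed both criteria.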
# A549-CANX-COX4 [2] = experiment: as above
# In short: as §1
# A549-GM130-SQSTM1 [3] = experiment: as above
# In short: as §1
# A549-TP53BP1-CLTA [4] = experiment: as above
# In short: as §1
# A549-TUBA1B-RELA [5] = experiment: as above
# In short: as §1
# HepG2-ACTB-RAB5A = experiment: as above
# In short: as §1
# HepG2-CANX-COX4 = experiment: as above
# In short: as §1
# HepG2-GM130-SQSTM1 = experiment: as above
# In short: as §1
# HepG2-TP53BP1-CLTA = experiment: as above
# In short: as §1
# HepG2-TUBA1B-RELA = experiment: as above
# In short: as §1
# WPMY1-ACTB-RAB5A = experiment: as above
# In short: as §1
# WPMY1-CANX-COX4 = experiment: as above
# In short: as §1
# WPMY1-GM130-SQSTM1 = experiment: as above
# In short: as §1
# WPMY1-TP53BP1-CLTA = experiment: as above
# In short: as §1
# WPMY1-TUBA1B-RELA = experiment: as above
# In short: as §1
# A549-ACTB-RAB5A [6] = experiment: lowest phenotypically active concentration; higher = less potent
# In short: as §1
# A549-CANX-COX4 [7] = experiment: as above
# In short: as §1
# A549-GM130-SQSTM1 [8] = experiment: as above
# In short: as §1
# A549-TP53BP1-CLTA [9] = experiment: as above
# In short: as §1
# A549-TUBA1B-RELA [10] = experiment: as above
# In short: as §1
SMILES,phenotypically active (A549-ACTB-RAB5A [1]),phenotypically active (A549-CANX-COX4 [2]),phenotypically active (A549-GM130-SQSTM1 [3]),phenotypically active (A549-TP53BP1-CLTA [4]),phenotypically active (A549-TUBA1B-RELA [5]),phenotypically active (HepG2-ACTB-RAB5A),phenotypically active (HepG2-CANX-COX4),phenotypically active (HepG2-GM130-SQSTM1),phenotypically active (HepG2-TP53BP1-CLTA),phenotypically active (HepG2-TUBA1B-RELA),phenotypically active (WPMY1-ACTB-RAB5A),phenotypically active (WPMY1-CANX-COX4),phenotypically active (WPMY1-GM130-SQSTM1),phenotypically active (WPMY1-TP53BP1-CLTA),phenotypically active (WPMY1-TUBA1B-RELA),lowest phenotypically active concentration (A549-ACTB-RAB5A [6]),lowest phenotypically active concentration (A549-CANX-COX4 [7]),lowest phenotypically active concentration (A549-GM130-SQSTM1 [8]),lowest phenotypically active concentration (A549-TP53BP1-CLTA [9]),lowest phenotypically active concentration (A549-TUBA1B-RELA [10])
CC1(C(=O)O)CCC2(C)CCC3(C)C(=CC(=O)C4C5(C)CCC(OC6OC(C(=O)O)C(O)C(O)C6OC6OC(C(=O)O)C(O)C(O)C6O)C(C)(C)C5CCC43C)C2C1 (stereo not drawn) [Glycyrrhizic acid],0 (inactive),0 (inactive),0 (inactive),0 (inactive),0 (inactive),0 (inactive),0 (inactive),0 (inactive),0 (inactive),0 (inactive),0 (inactive),0 (inactive),0 (inactive),0 (inactive),0 (inactive),–,–,–,–,–
COc1ccc2c(c1OC)C(=O)O[C@@H]2[C@H]1c2c(cc3c(c2OC)OCO3)CCN1C [Noscapine hydrochloride],0 (inactive),0 (inactive),0 (inactive),0 (inactive),0 (inactive),0 (inactive),0 (inactive),0 (inactive),0 (inactive),0 (inactive),0 (inactive),0 (inactive),0 (inactive),0 (inactive),0 (inactive),–,–,–,–,–
O=C(NCC1CCCCN1)c1cc(OCC(F)(F)F)ccc1OCC(F)(F)F (stereo not drawn) [flecainide],0 (inactive),0 (inactive),0 (inactive),0 (inactive),0 (inactive),0 (inactive),0 (inactive),0 (inactive),0 (inactive),0 (inactive),0 (inactive),0 (inactive),0 (inactive),0 (inactive),0 (inactive),–,–,–,–,–
O=C(c1ccccc1)c1ccc2n1CCC2C(=O)O (stereo not drawn) [ketorolac],0 (inactive),0 (inactive),0 (inactive),0 (inactive),0 (inactive),0 (inactive),0 (inactive),0 (inactive),0 (inactive),0 (inactive),0 (inactive),0 (inactive),0 (inactive),0 (inactive),0 (inactive),–,–,–,–,–
NC(=O)C(c1ccccc1)(c1ccc(F)cc1)c1ccc(F)cc1 [senicapoc],0 (inactive),0 (inactive),0 (inactive),0 (inactive),0 (inactive),0 (inactive),0 (inactive),0 (inactive),0 (inactive),0 (inactive),0 (inactive),0 (inactive),0 (inactive),0 (inactive),0 (inactive),–,–,–,–,–
O=C1N[C@@H]2[C@@H](O)[C@@H](O)[C@H](O)[C@@H](CO)N2C1=O [Kifunensine],0 (inactive),0 (inactive),0 (inactive),0 (inactive),0 (inactive),0 (inactive),0 (inactive),0 (inactive),0 (inactive),0 (inactive),0 (inactive),0 (inactive),0 (inactive),0 (inactive),0 (inactive),–,–,–,–,–
CCOC(=O)CCNc1cc(N2CCc3ccccc3CC2)nc(-c2cccnc2)n1,0 (inactive),0 (inactive),0 (inactive),0 (inactive),0 (inactive),0 (inactive),0 (inactive),0 (inactive),0 (inactive),0 (inactive),0 (inactive),0 (inactive),0 (inactive),0 (inactive),0 (inactive),–,–,–,–,–
S=P(N1CC1)(N1CC1)N1CC1 [thiotepa],0 (inactive),0 (inactive),0 (inactive),0 (inactive),0 (inactive),0 (inactive),0 (inactive),0 (inactive),0 (inactive),0 (inactive),0 (inactive),0 (inactive),0 (inactive),0 (inactive),0 (inactive),–,–,–,–,–
C=CCc1ccc(O)c(-c2ccc(O)c(CC=C)c2)c1 [Honokiol],1 (active),0 (inactive),0 (inactive),0 (inactive),0 (inactive),0 (inactive),0 (inactive),0 (inactive),0 (inactive),0 (inactive),0 (inactive),0 (inactive),0 (inactive),0 (inactive),0 (inactive),9 µM,–,–,–,–
O=C(O)c1cc(/N=N/c2ccc(S(=O)(=O)Nc3ccccn3)cc2)ccc1O [Sulfasalazine],0 (inactive),0 (inactive),0 (inactive),0 (inactive),0 (inactive),0 (inactive),0 (inactive),0 (inactive),0 (inactive),0 (inactive),0 (inactive),0 (inactive),0 (inactive),0 (inactive),0 (inactive),–,–,–,–,–
O=C(Nc1cccnn1)N1CCN(c2nccc(-c3ccc(F)c(F)c3)n2)CC1,0 (inactive),0 (inactive),0 (inactive),0 (inactive),0 (inactive),0 (inactive),0 (inactive),0 (inactive),0 (inactive),0 (inactive),0 (inactive),0 (inactive),0 (inactive),0 (inactive),0 (inactive),–,–,–,–,–
CCCCCCCCCCCCCCCC[n+]1ccn(Cc2ccccc2)c1C,1 (active),1 (active),1 (active),1 (active),1 (active),1 (active),1 (active),1 (active),1 (active),1 (active),1 (active),1 (active),1 (active),1 (active),1 (active),1 µM,≤ 0.3 µM,≤ 0.3 µM,1 µM,1 µM
FC(F)(F)c1ccc(/C=C/c2nc(COc3ccc(CCCCn4ccnn4)cc3)co2)cc1,1 (active),1 (active),1 (active),1 (active),1 (active),1 (active),1 (active),1 (active),1 (active),1 (active),0 (inactive),0 (inactive),0 (inactive),0 (inactive),0 (inactive),≤ 0.3 µM,≤ 0.3 µM,≤ 0.3 µM,≤ 0.3 µM,≤ 0.3 µM
Nc1nc(OCC2CCCCC2)c2nc[nH]c2n1,1 (active),0 (inactive),0 (inactive),0 (inactive),0 (inactive),0 (inactive),0 (inactive),0 (inactive),0 (inactive),0 (inactive),0 (inactive),0 (inactive),0 (inactive),0 (inactive),0 (inactive),9 µM,–,–,–,–
CCC(=O)OCC(=O)[C@@]1(OC(=O)CC)[C@@H](C)C[C@H]2[C@@H]3CCC4=CC(=O)C=C[C@]4(C)[C@@]3(Cl)[C@@H](O)C[C@@]21C [beclomethasone-dipropionate],1 (active),1 (active),1 (active),1 (active),1 (active),0 (inactive),0 (inactive),0 (inactive),0 (inactive),0 (inactive),0 (inactive),0 (inactive),0 (inactive),0 (inactive),0 (inactive),≤ 0.3 µM,≤ 0.3 µM,≤ 0.3 µM,≤ 0.3 µM,≤ 0.3 µM
CC(=O)N1CCN(C)CC1 [1-Acetyl-4-methylpiperazine hydrochloride],0 (inactive),0 (inactive),0 (inactive),0 (inactive),0 (inactive),0 (inactive),0 (inactive),0 (inactive),0 (inactive),0 (inactive),0 (inactive),0 (inactive),0 (inactive),0 (inactive),0 (inactive),–,–,–,–,–
CCOC(=O)[C@H](CCc1ccccc1)N[C@@H](C)C(=O)N1Cc2ccccc2C[C@H]1C(=O)O [quinapril],0 (inactive),0 (inactive),0 (inactive),0 (inactive),0 (inactive),0 (inactive),0 (inactive),0 (inactive),0 (inactive),0 (inactive),0 (inactive),0 (inactive),0 (inactive),0 (inactive),0 (inactive),–,–,–,–,–
CC(=O)[C@@]1(O)CC[C@H]2[C@@H]3C[C@H](C)C4=CC(=O)C=C[C@]4(C)[C@@]3(F)[C@@H](O)C[C@@]21C [fluorometholone],1 (active),1 (active),1 (active),1 (active),1 (active),0 (inactive),0 (inactive),0 (inactive),0 (inactive),0 (inactive),0 (inactive),0 (inactive),0 (inactive),0 (inactive),0 (inactive),≤ 0.3 µM,≤ 0.3 µM,≤ 0.3 µM,≤ 0.3 µM,≤ 0.3 µM
CCCc1nc(C(C)(C)O)c(C(=O)OCc2oc(=O)oc2C)n1Cc1ccc(-c2ccccc2-c2nnn[nH]2)cc1 [olmesartan-medoxomil],0 (inactive),0 (inactive),0 (inactive),0 (inactive),0 (inactive),0 (inactive),0 (inactive),0 (inactive),0 (inactive),0 (inactive),0 (inactive),0 (inactive),0 (inactive),0 (inactive),0 (inactive),–,–,–,–,–
COc1cc(C=O)c([N+](=O)[O-])cc1OC,0 (inactive),0 (inactive),0 (inactive),0 (inactive),0 (inactive),0 (inactive),0 (inactive),0 (inactive),0 (inactive),0 (inactive),0 (inactive),0 (inactive),0 (inactive),0 (inactive),0 (inactive),–,–,–,–,–
COc1nc(N)nc2c1ncn2[C@@H]1O[C@H](CO)[C@@H](O)[C@@H]1O [Nelarabine],1 (active),0 (inactive),0 (inactive),0 (inactive),0 (inactive),0 (inactive),0 (inactive),0 (inactive),0 (inactive),0 (inactive),0 (inactive),0 (inactive),0 (inactive),0 (inactive),0 (inactive),9 µM,–,–,–,–
CCOC(=O)[C@H](CCc1ccccc1)N[C@@H](C)C(=O)N1[C@H](C(=O)O)C[C@@H]2CCC[C@@H]21 [ramipril],0 (inactive),0 (inactive),0 (inactive),0 (inactive),0 (inactive),0 (inactive),0 (inactive),0 (inactive),0 (inactive),0 (inactive),0 (inactive),0 (inactive),0 (inactive),0 (inactive),0 (inactive),–,–,–,–,–
CCC1(C)OC(=O)N(C)C1=O (stereo not drawn) [paramethadione],0 (inactive),0 (inactive),0 (inactive),0 (inactive),0 (inactive),0 (inactive),0 (inactive),0 (inactive),0 (inactive),0 (inactive),0 (inactive),0 (inactive),0 (inactive),0 (inactive),0 (inactive),–,–,–,–,–
